In PubChem BioAssay (EPA / NIEHS) one finds outcome and AC50 data, which are given here for 7 molecules.

Assay [1] is described as follows: ATG_CRE_CIS: Attagene CIS-FACTORIAL HepG2 Assay for human cAMP Responsive Element (CRE) binding protein 3 (AID 2282926). To be noted: HepG2 CRE cis-reporter, Attagene multiplexed mRNA; actives raise or lower the signal. Summed up: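 Induced reporter mRNA from a CRE cis element, measured in HepG2 among many multiplexed units at 24 h. Detection used RT-PCR plus capillary electrophoresis of fluorescent fragments; DMSO served as negative control.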

In assay [2] the target is CCAAT/enhancer-binding protein beta (Homo sapiens) (UniProt P17676). The assay can be described thus: ATG_C_EBP_CIS: Attagene CIS-FACTORIAL HepG2 Assay for human CCAAT/Enhancer Binding Protein (C/EBP) beta (AID 2282927). To be noted: HepG2 Attagene cis-factorial transcription factor reporter; actives raise or lower the signal. The method, boiled down:
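HepG2 transiently transfected with multiplexed reporter units under cis-regulatory promoters reporting endogenous C/EBPb activity. After 24 h exposure, reporter mRNA assayed by RT-PCR, fluorescent labelling, HpaI digestion and capillary electrophoresis; bidirectional fitting versus DMSO.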

Assay [3] is described as follows: ATG_CMV_CIS: Attagene CIS-FACTORIAL HepG2 Assay for human CMV (Internal Marker) (AID 2282928).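 Note: endpoint acts as a background internal control marker rather than a target.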 To be noted: HepG2 CMV promoter reporter, transcription factor profiling; actives raise or lower the signal. Summed up: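 24 h chemical treatment, HepG2 with transient multi-reporter transfection; RNA → oligo(dT) RT → PCR → 6-FAM extension → HpaI digest → CE fluorescence. Bidirectional fit, DMSO negative control.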

Assay [4] can be described thus: ATG_DR4_LXR_CIS: Attagene CIS-FACTORIAL HepG2 Assay for human Liver X Receptor (LXR), DR4 submotif (AID 2282929). To be noted: HepG2 Attagene DR4 cis-reporter, mRNA transcription; actives raise or lower the signal. The method, boiled down:
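Endogenous factor activity at a DR4 cis-element is read as reporter mRNA in transiently transfected HepG2 cells. Exposure lasts 24 h; transcripts are amplified, fluorescently labelled and sized by capillary electrophoresis, with DMSO as baseline.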

Assay [5] addresses Aryl hydrocarbon receptor (Homo sapiens) (UniProt P35869). Put plainly: ATG_Ahr_CIS: Attagene CIS-FACTORIAL HepG2 Assay for human Aryl Hydrocarbon Receptor (Ahr) (AID 2282930). To be noted: HepG2 AhR cis-factorial reporter transcription; actives raise or lower the signal. Summed up:
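HepG2 cells transiently transfected with cis-element-driven multiplexed reporter units; endogenous AhR activity read as reporter mRNA 24 h after dosing, via RT-PCR, 6-FAM labelling, HpaI digestion and capillary electrophoresis. Bidirectional fit relative to DMSO.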

Assay [6] can be described thus: ATG_AP_1_CIS: Attagene CIS-FACTORIAL HepG2 Assay for human Activator Protein 1 (AP-1) (AID 2282931). To be noted: HepG2 Attagene cis-factorial AP-1 reporter mRNA; actives raise or lower the signal. The method, boiled down:
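Fluorescence of labelled PCR fragments separated by capillary electrophoresis gives reporter mRNA levels. HepG2 with transfected cis-regulated reporter units, 24 h exposure; DMSO serves as baseline for bidirectional curve fits.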

Assay [7] in a line: ATG_AP_2_CIS: Attagene CIS-FACTORIAL HepG2 Assay for human Activator Protein 2 (AP-2) (AID 2282932). To be noted: HepG2 AP-2 cis-reporter, Attagene transcription factor profiling; actives raise or lower the signal. Summed up: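 Read-out: fluorescent reporter mRNA via RT-PCR and capillary electrophoresis, 24 h post-dose in transiently transfected HepG2. Endogenous factors drive cis-promoter reporters; gain or loss of signal fitted bidirectionally against DMSO.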

Assay [8] is described as follows: ATG_BRE_CIS: Attagene CIS-FACTORIAL HepG2 Assay for human Bone Morphogenetic Protein (BMP) Response Element (BRE) (AID 2282933). To be noted: HepG2 BMP response element reporter, Attagene transcription factor profiling; actives raise or lower the signal. Summed up:
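Gain- or loss-of-signal was derived by bidirectional fitting against DMSO controls. The signal came from reporter mRNA, measured by RT-PCR and capillary electrophoresis, in HepG2 cells transiently carrying multiple reporter units and dosed for 24 h.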

Assay [9] addresses Transcription factor E2F1 (Homo sapiens) (UniProt Q01094). Put plainly: ATG_E2F_CIS: Attagene CIS-FACTORIAL HepG2 Assay for human E2F Transcription Factor 1 (AID 2282935). To be noted: HepG2 Attagene cis-reporter, E2F reporter RNA transcripts; actives raise or lower the signal. The method, boiled down:
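Transient MRTU transfection of HepG2; 24 h compound exposure; RNA → oligo(dT) RT → PCR → FAM label → HpaI cut → CE fluorescence. Gain/loss of signal fit against DMSO.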

A short description of assay [10]: ATG_E_Box_CIS: Attagene CIS-FACTORIAL HepG2 Assay for human Enhancer Box (E-box) (AID 2282936). To be noted: HepG2 E-box cis-reporter transcription, actives raise or lower the signal. The method, boiled down: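 Transiently transfected HepG2, endogenous TF-driven reporters, 24 h dosing. Readout: RT-PCR plus capillary electrophoresis of fluorescent reporter fragments. Gain or loss of signal fitted bidirectionally against DMSO baseline.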

Assay [11] is described as follows: ATG_M_61_CIS: Attagene CIS-FACTORIAL HepG2 Assay for M61 Transcription Factor (Internal Marker) (AID 2282937). To be noted: HepG2 Attagene CIS-FACTORIAL M61 internal marker reporter; actives raise or lower the signal. The method, boiled down:
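This endpoint serves as an internal background control within a multiplexed HepG2 cis-reporter panel. Cells are exposed for 24 h; reporter mRNA is amplified, fluorescently labelled and sized by capillary electrophoresis, with DMSO as negative control.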

Assay [12] can be described thus: ATG_EGR_CIS: Attagene CIS-FACTORIAL HepG2 Assay for human Early Growth Response 1 (EGR1) (AID 2282938). To be noted: HepG2 Attagene CIS-FACTORIAL EGR reporter mRNA; actives raise or lower the signal. The method, boiled down:
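HepG2, transient MRTU transfection (cis promoters), 24 h compound. RNA → RT (oligo-dT) → PCR → 6-FAM labelling → HpaI cut → CE fluorescence. Bidirectional fit, DMSO baseline.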

The nature of assay [13]: ATG_M_19_CIS: Attagene CIS-FACTORIAL HepG2 Assay for M19 Transcription Factor (Internal Marker) (AID 2282939). To be noted: HepG2 Attagene CIS-FACTORIAL M19 internal marker reporter; actives raise or lower the signal. The method, boiled down: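 Following a 24 h exposure, RNA from transfected HepG2 cells was reverse-transcribed, PCR-amplified with reporter-specific primers, end-labelled with 6-FAM and HpaI-digested before capillary separation. Values represent gain or loss versus DMSO.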

Assay [14] is described as follows: ATG_ERE_CIS: Attagene CIS-FACTORIAL HepG2 Assay for Estrogen Response Element (ERE) (AID 2282940). To be noted: HepG2 ERE cis-reporter, Attagene RNA transcript; actives raise or lower the signal. Summed up:
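HepG2, transient cis-reporter units, 24 h exposure. RNA isolated, oligo(dT) RT, reporter-specific PCR, FAM extension, HpaI cut, CE detection. Gain/loss-of-signal vs DMSO.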

A short description of assay [15]: ATG_Ets_CIS: Attagene CIS-FACTORIAL HepG2 Assay for human Erythroblast Transformation Specific (ETS) (AID 2282941). To be noted: HepG2 ETS cis-reporter transcription, actives raise or lower the signal. Summed up: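 Cis-regulated reporter mRNA induction in HepG2 (transient transfection), 24 h exposure, RT-PCR plus capillary electrophoresis detection; DMSO serves as negative control and baseline.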

Assay [16] deals with Hepatocyte nuclear factor 3-beta (Homo sapiens) (UniProt Q9Y261). The assay can be described thus: ATG_FoxA2_CIS: Attagene CIS-FACTORIAL HepG2 Assay for human Forkhead box A2 (FOXA2) (AID 2282942). To be noted: HepG2 cis-reporter transcription factor activity, 24 h; actives raise or lower the signal. Summed up: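 Cells: HepG2, transient multiplex reporter transfection. Exposure 24 h. Detection: reporter-specific RT-PCR, fluorescent labelling, restriction digest, capillary electrophoresis. Analysis: bidirectional curve fit, DMSO as negative control.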
Sequence of Hepatocyte nuclear factor 3-beta (Homo sapiens) (Q9Y261 whole entry, looked up): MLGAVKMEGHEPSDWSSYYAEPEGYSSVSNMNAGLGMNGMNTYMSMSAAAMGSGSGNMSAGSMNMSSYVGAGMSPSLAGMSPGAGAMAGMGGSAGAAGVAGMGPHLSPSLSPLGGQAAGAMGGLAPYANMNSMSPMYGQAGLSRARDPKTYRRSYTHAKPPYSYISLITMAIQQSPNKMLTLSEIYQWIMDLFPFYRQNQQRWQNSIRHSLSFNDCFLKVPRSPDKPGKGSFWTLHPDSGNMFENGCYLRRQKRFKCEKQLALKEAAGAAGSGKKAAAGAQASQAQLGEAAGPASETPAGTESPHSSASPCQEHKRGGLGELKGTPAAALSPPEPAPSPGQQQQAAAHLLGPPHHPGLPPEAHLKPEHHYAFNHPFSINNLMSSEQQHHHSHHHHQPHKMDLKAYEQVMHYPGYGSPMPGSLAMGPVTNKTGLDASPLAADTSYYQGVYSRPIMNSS

Assay [17] in a line: ATG_FoxO_CIS: Attagene CIS-FACTORIAL HepG2 Assay for human Forkhead box O (FoxO) (AID 2282943). To be noted: HepG2 Attagene cis-reporter, FoxO element, mRNA; actives raise or lower the signal. Summed up: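 HepG2 cells transiently transfected with cis-element-driven reporter units report endogenous FoxO activity. After 24 h chemical exposure, reporter mRNA quantified by RT-PCR, fluorescent labeling, HpaI digestion and capillary electrophoresis; bidirectional fit versus DMSO.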

Assay [18] is described as follows: ATG_GATA_CIS: Attagene CIS-FACTORIAL HepG2 Assay for human GATA Binding Protein (AID 2282944). To be noted: HepG2 GATA cis-element reporter, Attagene multiplex mRNA; actives raise or lower the signal. The method, boiled down:
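DMSO serves as negative control and baseline for bidirectional fitting of reporter mRNA changes. HepG2 cells bearing transiently transfected cis-promoter reporters were exposed 24 h; transcripts detected via RT-PCR and capillary electrophoresis.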

Assay [19] can be described thus: ATG_GLI_CIS: Attagene CIS-FACTORIAL HepG2 Assay for human Zinc Finger Protein GLI1 (AID 2282945). To be noted: HepG2, Attagene cis-factorial reporter mRNA, GLI element; actives raise or lower the signal. The method, boiled down:
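Transiently transfected HepG2 cells report endogenous transcription factor activity via cis-element-driven reporter units. After 24 h compound exposure, reporter mRNA was measured by RT-PCR with capillary electrophoresis; bidirectional fitting against DMSO baseline.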

Assay [20] concerns the target Retinoic acid receptor alpha (Homo sapiens) (UniProt P10276). Put plainly: ATG_DR5_RAR_CIS: Attagene CIS-FACTORIAL HepG2 Assay for human Retinoic Acid Receptor Alpha (RARE), DR5 submotif (AID 2282934). To be noted: HepG2 Attagene cis-factorial RARE DR5 reporter, mRNA; actives raise or lower the signal. The method, boiled down:
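HepG2 cells transiently transfected with multiplexed reporter units; DR5 cis-element drives reporter through endogenous transcription factors. After 24 h dosing, reporter mRNA quantified by RT-PCR, fluorescent labeling, HpaI digestion and capillary electrophoresis; bidirectional fitting versus DMSO.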

SMILES strings stand for the structures. Active and inactive are the calls of the source. Rule for the calls: active = hit-call score of the fitted dose curve at least 0.9, where 1 is the maximum; inactive = score below 0.9.

Sequence of Transcription factor E2F1 (Homo sapiens) (Q01094 whole entry, looked up): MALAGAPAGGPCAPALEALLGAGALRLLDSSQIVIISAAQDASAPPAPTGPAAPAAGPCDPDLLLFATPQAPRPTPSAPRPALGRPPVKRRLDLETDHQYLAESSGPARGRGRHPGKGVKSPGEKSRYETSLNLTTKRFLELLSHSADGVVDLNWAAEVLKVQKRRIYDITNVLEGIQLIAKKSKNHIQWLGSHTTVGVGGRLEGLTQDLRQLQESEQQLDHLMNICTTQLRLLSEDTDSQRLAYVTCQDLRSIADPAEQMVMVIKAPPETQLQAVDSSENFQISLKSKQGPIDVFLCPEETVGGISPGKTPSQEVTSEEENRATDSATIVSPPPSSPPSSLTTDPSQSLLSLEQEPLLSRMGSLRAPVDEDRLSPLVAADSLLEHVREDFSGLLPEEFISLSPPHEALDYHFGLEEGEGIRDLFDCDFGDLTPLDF
Sequence of Retinoic acid receptor alpha (Homo sapiens) (P10276 whole entry, looked up): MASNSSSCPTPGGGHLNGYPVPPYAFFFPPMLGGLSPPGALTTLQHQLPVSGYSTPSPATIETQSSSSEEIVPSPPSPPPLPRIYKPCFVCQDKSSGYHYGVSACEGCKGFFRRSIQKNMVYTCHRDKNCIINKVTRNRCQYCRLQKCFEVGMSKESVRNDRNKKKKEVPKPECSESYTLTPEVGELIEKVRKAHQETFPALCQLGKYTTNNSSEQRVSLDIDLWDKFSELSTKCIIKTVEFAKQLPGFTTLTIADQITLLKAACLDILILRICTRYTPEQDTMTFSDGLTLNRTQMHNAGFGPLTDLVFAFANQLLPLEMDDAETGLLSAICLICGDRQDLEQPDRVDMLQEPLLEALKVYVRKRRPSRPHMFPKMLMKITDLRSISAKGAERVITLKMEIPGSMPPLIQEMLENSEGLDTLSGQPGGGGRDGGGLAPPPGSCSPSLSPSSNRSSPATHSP
Sequence of CCAAT/enhancer-binding protein beta (Homo sapiens) (P17676 whole entry, looked up): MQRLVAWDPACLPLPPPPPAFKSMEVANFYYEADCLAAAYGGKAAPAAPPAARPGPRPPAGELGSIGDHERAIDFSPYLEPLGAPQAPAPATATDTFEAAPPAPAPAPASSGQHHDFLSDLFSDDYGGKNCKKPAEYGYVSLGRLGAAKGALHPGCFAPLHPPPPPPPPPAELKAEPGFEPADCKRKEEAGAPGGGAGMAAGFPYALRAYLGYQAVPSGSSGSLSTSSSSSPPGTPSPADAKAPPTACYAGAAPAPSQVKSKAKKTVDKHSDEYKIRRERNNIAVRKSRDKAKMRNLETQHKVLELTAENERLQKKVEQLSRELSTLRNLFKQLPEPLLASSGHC
Sequence of Aryl hydrocarbon receptor (Homo sapiens) (P35869 whole entry, looked up): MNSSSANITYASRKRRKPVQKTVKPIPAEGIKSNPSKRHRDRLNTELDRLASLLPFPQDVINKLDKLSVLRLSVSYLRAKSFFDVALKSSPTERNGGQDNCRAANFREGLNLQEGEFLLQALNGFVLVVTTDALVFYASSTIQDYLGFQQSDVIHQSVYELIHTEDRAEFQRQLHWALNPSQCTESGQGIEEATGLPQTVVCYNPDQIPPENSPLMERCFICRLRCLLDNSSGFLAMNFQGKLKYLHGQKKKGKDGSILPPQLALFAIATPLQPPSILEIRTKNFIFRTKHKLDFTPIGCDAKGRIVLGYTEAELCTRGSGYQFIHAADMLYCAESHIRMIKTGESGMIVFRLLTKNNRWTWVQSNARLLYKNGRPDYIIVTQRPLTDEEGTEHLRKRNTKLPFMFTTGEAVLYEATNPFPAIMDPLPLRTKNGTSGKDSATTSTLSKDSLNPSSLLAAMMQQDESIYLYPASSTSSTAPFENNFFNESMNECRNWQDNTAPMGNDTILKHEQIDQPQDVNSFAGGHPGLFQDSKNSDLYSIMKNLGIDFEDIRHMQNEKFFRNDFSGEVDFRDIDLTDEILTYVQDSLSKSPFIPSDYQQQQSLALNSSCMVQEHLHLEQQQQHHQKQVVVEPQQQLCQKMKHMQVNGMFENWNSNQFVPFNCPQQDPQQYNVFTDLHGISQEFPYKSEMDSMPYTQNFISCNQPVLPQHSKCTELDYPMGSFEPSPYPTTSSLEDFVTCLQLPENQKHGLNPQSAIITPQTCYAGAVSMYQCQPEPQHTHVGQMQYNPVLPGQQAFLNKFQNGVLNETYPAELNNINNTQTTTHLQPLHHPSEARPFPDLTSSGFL

On to `NNC(=O)c1ccncc1`, for which the molecule was called inactive in assay [1], in [2], in assay [3], in [4], in [5] and in assay [6]. In addition, the result in [7], in assay [8], in assay [9], in assay [10], in assay [11] and in [12] was inactive. Moreover, the molecule was called inactive in [13], in assay [15], in assay [16], in assay [17], in [18] and in assay [19]. Further, the half-maximal activity concentration (AC50) (as a rule, the concentration at which the activity in the assay is half-maximal) in assay [14] was 26.6 µM (active).
Take `CCc1ccc(O)c(C(C)(C)C)c1`: the call in assay [1], in assay [2], in assay [4], in [5], in assay [7] and in assay [8] was inactive. For the same molecule, the molecule was classed as inactive in assay [9], in [10], in assay [11], in assay [12], in [13] and in assay [14]. The call in assay [15], in [16], in assay [17], in assay [18] and in [19] was inactive. In addition, the values for the AC50 in assay [3] and in assay [6] were 43 µM (active) and 43.7 µM (active), respectively.
On to `O=S(=O)(O)c1ccc(N=Nc2c(O)ccc3cc(S(=O)(=O)O)ccc23)cc1`, for which the result in [1], in assay [2], in assay [3], in assay [4], in assay [5] and in assay [6] was inactive. Also, the call in assay [7], in assay [8], in assay [20], in [10], in assay [11] and in [12] was inactive. In addition, the molecule was called inactive in assay [13], in [14], in assay [15], in assay [16], in [17] and in assay [18]. Also, the molecule was classed as inactive in assay [19].
For the molecule `FC(F)(F)COC(OCC(F)(F)F)OCC(F)(F)F`, the result in [1], in assay [2], in [3], in assay [4], in assay [5] and in [6] was inactive. Moreover, the call in assay [7], in [8], in assay [20], in [9], in assay [10] and in [11] was inactive. Further, the call in [12], in assay [13], in [14], in [15], in [16] and in [17] was inactive. Also, the call in assay [19] was inactive.
As for `CC(C)C(=O)Nc1ccc([N+](=O)[O-])c(C(F)(F)F)c1`, the molecule was classed as inactive in assay [1], in assay [2], in assay [3], in [4], in assay [7] and in assay [20]. Further, the result in assay [9], in [10], in assay [11], in assay [12], in assay [13] and in assay [14] was inactive. Also, the molecule was called inactive in [15], in [16], in assay [17] and in [19]. Further, the AC50 in assay [5] is 135 µM (active); in assay [6], 23.5 µM (active); in assay [8] it was 65.1 µM (active).
Consider `CCCCCCOC(=O)CC(CC(=O)OCCCCCC)(OC(=O)CCC)C(=O)OCCCCCC`, for which the call in assay [1], in assay [2], in [3], in assay [4], in assay [5] and in assay [6] was inactive. Also, the molecule was classed as inactive in assay [7], in assay [8], in assay [20], in assay [9], in assay [10] and in assay [11]. Further, the molecule was classed as inactive in [12], in assay [13], in assay [14], in assay [15], in assay [16] and in [17]. In addition, the molecule was classed as inactive in assay [18] and in [19].
Turning to `NC(=O)N1c2ccccc2C=Cc2ccccc21`, the molecule was classed as inactive in assay [1], in assay [2], in assay [3], in assay [4], in [5] and in [6]. Further, the outcome in [7], in assay [8], in [20], in assay [10], in assay [11] and in [12] was inactive. Besides, the result in assay [13], in assay [15], in assay [16], in assay [17], in [18] and in [19] was inactive. The AC50 in assay [14] was 49.9 µM (active).
